Screening results from PubChem BioAssay.
This excerpt belongs to a sample that is enriched for hits.
NS1 inh – qHTS Assay for Inhibitors of Influenza NS1 Protein Function; hit rate 0.4% among 270,000; Potency, µM (titrated, usually from 46.1 µM); calls by dose curve; note: actives are rising curves; nearly all actives have a fitted effect of over 50% in size
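S. cerevisiae expressing influenza A NS1, grown in glucose, washed, then diluted 1:100 into pH 6.0 -URA galactose medium with 23 nl compound. Growth recovery read as OD600; NS1-free strain serves as control.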
AmpC inh detg – qHTS Inhibitors of AmpC Beta-Lactamase (assay with detergent); hit rate 0.041% among 370,000; Potency, µM (doses to about 114 µM), most hits filed as inhibitors; AID 485294, 2010; P00811; AmpC hydrolysis of nitrocefin, absorbance 480 nm, 0.01% Triton; note: nearly all actives have a fitted effect of over 25% in size
Target sequence (P00811 whole entry, looked up): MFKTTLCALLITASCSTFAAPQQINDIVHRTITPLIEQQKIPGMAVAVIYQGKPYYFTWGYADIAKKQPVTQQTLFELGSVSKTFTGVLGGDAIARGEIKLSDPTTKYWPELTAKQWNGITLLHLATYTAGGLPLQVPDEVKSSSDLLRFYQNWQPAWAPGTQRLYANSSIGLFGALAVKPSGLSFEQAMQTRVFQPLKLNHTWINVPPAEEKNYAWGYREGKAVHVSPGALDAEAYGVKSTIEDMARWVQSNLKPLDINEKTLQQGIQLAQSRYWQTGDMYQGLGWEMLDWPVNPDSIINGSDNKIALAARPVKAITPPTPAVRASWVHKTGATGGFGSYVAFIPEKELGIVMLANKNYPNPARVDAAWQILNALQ
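20 mM phosphate pH 7.0 + 0.01% (detergent screen) or 0.0001% Triton X-100; 5.3 nM AmpC reagent; cpd preinc 15 min RT; nitrocefin (800 uM stock) to start; A480 q20 s × 4 min; Activity was normalised to no-enzyme and no-compound control wells.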
Cycloheximide cs – Cycloheximide Counterscreen for Small Molecule Inhibitors of Shiga Toxin; cell reporter, cycloheximide protein synthesis inhibition counterscreen; max response, %; hit rate 12% among 300,000; in the data active = max response mostly above about 13%, no sharp cut-off; inactive = mostly below about 14%; note: read at 38.3 µM for the half of the compounds with a filed dose
AmpC no deterg – qHTS Inhibitors of AmpC Beta-Lactamase (assay without detergent). P00811. AmpC nitrocefin hydrolysis, absorbance 480 nm, 0.0001% Triton. Potency, µM (titrated, usually from 57.1 µM), most hits filed as inhibitors. hit rate 0.52% among 330,000. AID 485341, 2010; note: nearly all actives have a fitted effect of over 20% in size
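AmpC (5.3 nM in the dispensed reagent) in 20 mM phosphate pH 7.0 with 0.01% (detergent screen) or 0.0001% Triton X-100 was preincubated with compounds for 15 min at room temperature. Nitrocefin was then added from an 800 uM solution, and hydrolysis was followed at 480 nm.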
Shiga inhibitor – A qHTS for Small Molecule Inhibitors of Shiga Toxin | Vero cells, Shiga toxin protein synthesis inhibition reporter | inhibition, % at 38.7 µM | hit rate 9.2% among 290,000; in the data active = inhibition mostly above about 28%, no sharp cut-off; inactive = mostly below about 43%
Hits are given with their value. Unless noted, calls come from the whole dose curve; as a rule, active = well fitted curve in the direction sought with a large enough effect; inconclusive = small, poorly fitted or top-dose-only effect, or another doubt; inactive = no such curve, though single readings can be large; an effect the other way counts as inactive or inconclusive.

Results for O=C(/C=C/c1ccco1)Nc1scc(-c2ccccc2)c1C(=O)O ?
NS1 inh: inactive; AmpC inh detg: inactive; Cycloheximide cs: 22.2; AmpC no deterg: inactive; Shiga inhibitor: inactive

What do the screens show for `O=S(=O)(NCc1ccco1)c1ccc2c(c1)Cc1ccccc1-2`?
NS1 inh: inactive; AmpC inh detg: inactive; Cycloheximide cs: 48; AmpC no deterg: inactive; Shiga inhibitor: 41

What do the screens show for `CCOc1ccccc1NC(=O)Cn1c(=O)n(Cc2ccc(OC)cc2)c(=O)c2oc3ccccc3c21`?
AmpC inh detg: inactive

What do the screens show for `COc1ccc(-c2cc(C(=O)N3CCCc4ccccc43)no2)cc1`?
NS1 inh: inactive; AmpC inh detg: inconclusive; Cycloheximide cs: 43.8; AmpC no deterg: inactive; Shiga inhibitor: 93.5

How did O=C(N/N=C/c1ccc2c(c1)OCO2)c1cccc(NC(=O)c2ccccc2Cl)c1 do in these assays?
NS1 inh: inactive; AmpC inh detg: inactive; Cycloheximide cs: inactive; AmpC no deterg: inactive; Shiga inhibitor: 48

How did COC(=O)/C(C#N)=C1/C=Cc2ccccc2N1 do in these assays?
AmpC inh detg: inactive; Cycloheximide cs: 34; AmpC no deterg: inactive; Shiga inhibitor: 68

How did COC(=O)[C@@H](NC(=O)O[C@H]1C(=O)c2ccc(OC)cc2O[C@@H]1c1ccc2c(c1)OCO2)C(C)C do in these assays?
NS1 inh: inactive; AmpC inh detg: inactive; Cycloheximide cs: 23; AmpC no deterg: inactive; Shiga inhibitor: inactive

Results for COc1ccc(OC)c(CCNC(=O)Cn2ccc3cc(S(=O)(=O)N4CCCC4)ccc32)c1 ?
NS1 inh: inactive; AmpC inh detg: inactive; Cycloheximide cs: inactive; AmpC no deterg: inactive; Shiga inhibitor: inactive

What do the screens show for `O=C(Nc1ccc2c(c1)OCO2)N1CCN(Cc2ccco2)CC1`?
NS1 inh: inactive; AmpC inh detg: inactive; Cycloheximide cs: 13; AmpC no deterg: inactive; Shiga inhibitor: inactive

Results for COc1ccc(NC(=O)CSc2ccccn2)cc1 ?
NS1 inh: inactive; AmpC inh detg: inconclusive; Cycloheximide cs: 49; AmpC no deterg: inactive; Shiga inhibitor: 62

Results for Fc1cccc(Cl)c1Cn1nnc(-c2ccc(N3CCOCC3)cc2)n1 ?
NS1 inh: inactive; AmpC inh detg: inactive; Cycloheximide cs: inactive; AmpC no deterg: inactive; Shiga inhibitor: inactive

What do the screens show for `O=C(CN(c1ccccc1)S(=O)(=O)c1ccccc1)N/N=C/c1ccco1`?
NS1 inh: inactive; AmpC inh detg: inactive; Cycloheximide cs: inactive; AmpC no deterg: inactive; Shiga inhibitor: inactive

How did COc1ccc(-n2c(=O)c3ccc(C(=O)NCc4ccc(C)cc4)cc3n(Cc3ccc(Cl)cc3)c2=O)cc1 do in these assays?
AmpC inh detg: inactive

How did Cc1c(Cc2ccccc2)c(=O)oc2c(C)c(OCC(=O)N[C@@H](Cc3ccccc3)C(=O)O)ccc12 do in these assays?
NS1 inh: inactive; AmpC inh detg: inactive; Cycloheximide cs: inactive; AmpC no deterg: inactive; Shiga inhibitor: inactive

What do the screens show for `Cc1ccc(-c2csc(NC(=O)CCCc3cccs3)n2)cc1`?
NS1 inh: inactive; AmpC inh detg: inconclusive; Cycloheximide cs: inactive; AmpC no deterg: inactive; Shiga inhibitor: inactive

Results for Cn1c(CN2CCCCC2)nc2cc(NC(=O)c3ccc(F)cc3)ccc21 ?
NS1 inh: inactive; AmpC inh detg: inconclusive; Cycloheximide cs: 34; AmpC no deterg: inactive; Shiga inhibitor: inactive

Results for Cn1ccsc1=NC(=O)c1cccc(C#N)c1 ?
NS1 inh: inactive; AmpC inh detg: inactive; Cycloheximide cs: 15; AmpC no deterg: inactive; Shiga inhibitor: inactive

Results for CCC(C)n1c(/C=C/c2ccccc2)nc2ccccc21 (stereo unspecified) ?
NS1 inh: inactive; AmpC inh detg: inactive; Cycloheximide cs: 25; AmpC no deterg: inactive; Shiga inhibitor: inactive

What do the screens show for `CCOc1ccc(CCNC(=O)c2cnc3sc(N4CCCCCC4)nn3c2=O)cc1`?
AmpC inh detg: inactive

Results for CCOC(=O)/C(C#N)=C/c1cc(C)n(-c2ccc(C)cc2)c1C ?
NS1 inh: inactive; AmpC inh detg: inactive; Cycloheximide cs: 18; AmpC no deterg: inactive; Shiga inhibitor: inactive

How did C=CCn1c(=NC(=O)C2CCCCC2)sc2cc(NC(C)=O)ccc21 do in these assays?
NS1 inh: inactive; AmpC inh detg: inconclusive; Cycloheximide cs: inactive; AmpC no deterg: 3.98µM; Shiga inhibitor: inactive

How did CC1CCN(C(=O)c2ccccc2NC(=O)c2cccc(S(=O)(=O)N(C)C)c2)CC1 do in these assays?
NS1 inh: inactive; AmpC inh detg: inactive; Cycloheximide cs: inactive; AmpC no deterg: inactive; Shiga inhibitor: inactive

What do the screens show for `COC(=O)N/N=C/c1ccc([N+](=O)[O-])s1`?
NS1 inh: inactive; AmpC inh detg: inactive; Cycloheximide cs: inactive; AmpC no deterg: inactive; Shiga inhibitor: inactive

How did Cc1ccc(S(=O)(=O)N[C@H](C(=O)N2CCC(C(=O)N[C@@H](CCC(N)=O)C(=O)O)CC2)C(C)C)cc1 do in these assays?
NS1 inh: inactive; AmpC inh detg: inactive; Cycloheximide cs: inactive; AmpC no deterg: inactive; Shiga inhibitor: inactive

What do the screens show for `Cc1ccc(NC(=O)C2CCN(S(=O)(=O)c3ccc4c(c3)CCCC(=O)N4)CC2)c(Cl)c1`?
AmpC inh detg: inactive

Results for Cc1ccc(/C=C/C(=O)Nc2ccncc2)o1 ?
NS1 inh: inactive; AmpC inh detg: inactive; Cycloheximide cs: inactive; AmpC no deterg: inactive; Shiga inhibitor: inactive

What do the screens show for `COc1cc(/C=N/NC(N)=O)ccc1OCC(=O)N1C(C)CCCC1C` (stereo unspecified)?
NS1 inh: inactive; AmpC inh detg: inactive; Cycloheximide cs: inactive; AmpC no deterg: inactive; Shiga inhibitor: inactive

Results for CCCCOc1ccc(C(=O)NNC(=O)C2C3CCC(C3)C2C(=O)O)cc1 (stereo unspecified) ?
NS1 inh: inactive; AmpC inh detg: inactive; Cycloheximide cs: 40; AmpC no deterg: inactive; Shiga inhibitor: 72

Results for O=C(CCCn1c(=O)c2sccc2n(Cc2cc(=O)n3ccccc3n2)c1=O)NCc1ccco1 ?
NS1 inh: inactive; AmpC inh detg: inconclusive; Cycloheximide cs: inactive; AmpC no deterg: 40µM; Shiga inhibitor: inactive

How did CC1CCCN(c2nc3ccsc3c(=O)s2)C1 (stereo unspecified) do in these assays?
NS1 inh: inactive; AmpC inh detg: inconclusive; Cycloheximide cs: 44; AmpC no deterg: inactive; Shiga inhibitor: 119

How did O=C(Nc1ccc2c(c1)OCO2)c1cc(-c2ccncc2)nc2ccccc12 do in these assays?
AmpC inh detg: inactive; Cycloheximide cs: 18.7; AmpC no deterg: inactive; Shiga inhibitor: inactive

How did Cc1c(C(=O)N2c3ccccc3CC2C)oc2ccccc12 (stereo unspecified) do in these assays?
NS1 inh: inactive; AmpC inh detg: inactive; Cycloheximide cs: 42; AmpC no deterg: inactive; Shiga inhibitor: 166

Results for CCOC(=O)N1CCC(NC(=O)Cn2cc3c(n2)CCCC3)CC1 ?
NS1 inh: inactive; AmpC inh detg: inconclusive; Cycloheximide cs: inactive; AmpC no deterg: 2.8µM; Shiga inhibitor: inactive

What do the screens show for `Cc1ccc(NC(=O)Cn2c(=O)n(CCC(=O)NCc3ccccc3Cl)c(=O)c3ccccc32)c(C)c1`?
AmpC inh detg: inactive
